{"source": "PubChem BioAssay AID1159506", "about": "(National Center for Advancing Translational Sciences (NCATS), 2015)", "note": "The full ranking holds about 59,000 sequences; the median of the read-out is about -0.00055, and the lowest 2% start at about -2. Shown is part of a subset that was picked to be rich in the lowest values."}
{"assay": "Identification of proteins required for the processing of the EWS-FLI1 nascent transcript;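 also: robust z of luciferase light less the median z of siRNAs with the same seed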", "details": "TC32 Ewing sarcoma NR0B1-luc vs CMV-luc (EWS-FLI1 target promoter against control promoter), 48 h; screened at 20 nM (by protocol)", "protocol": "Ewing sarcoma (ES) cells depend on the EWS-FLI1 fusion transcription factor for cell survival. Using an assay of EWS-FLI1 activity and genome-wide siRNA screening we have identified proteins required for the processing of the EWS-FLI1 nascent transcript. Parallel genome-wide siRNA-mediated RNAi screens were conducted in Ewing sarcoma TC32 cell lines expressing a luciferase (luc) reporter protein driven by either the promoter of the EWS-FLI1 target gene NR0B1 (TC32-NR0B1-luc) or the CMV promoter (TC32-CMV-luc). Luciferase activity was assessed 48 hours post siRNA-transfection.\nTwenty microl of serum-free media containing Lipofectamine RNAiMax (0.05 microl) was added to wells containing siRNA (0.8 pmol). Lipid and siRNA were allowed to complex for 45 min at ambient temperature before addition of 600 cells in RPMI-1640, 20% FBS to yield final transfection mixtures containing 20 nM siRNA in RPMI-1640, 10% FBS. Luciferase expression was measured using OneGlo (Promega, Madison, WI). The genome-wide screening campaign was conducted using Ambion's human genome library version 4.1 (Ambion, Austin TX). This library targets approximately 21000 human genes, three siRNAs per gene. Each siRNA is arrayed in an individual well of a 384-well plate. Parallel transfections were conducted in TC32-NR0B1-luc and TC32-CMV-luc cell lines and luciferase expression (OneGlo, Promega) was assayed 48 h later on a PerkinElmer Envision 2104 Multilabel plate reader (PerkinElmer, Waltham, MA). Qiagen's AllStars Negative control was incorporated on all screening plates for normalization (16 wells per plate). Qiagen, Germantown, MDsiGL4 was incorporated as a positive transfection control (16 wells per plate) on all plates. […] The raw luciferase data for the NR0B1- and CMV-luc screens were normalized and z-score-MAD transformed using standard methods (Chung et al., 2008). The miRNA-like seed sequence of every siRNA was determined and the median z-score for all siRNA sequences with the same seed sequence was calculated. This z-score was subtracted from the z-score associated with each siRNA with that seed sequence to generate a seed-adjusted z-score value (Z) that was used when the results for the three siRNAs corresponding to each gene were compared (Marine et al., 2012)"}
{"sequence": "UUUAUUAUGAUCUUCCGAG against PIP", "seed-corrected z-score": 0.162}
{"sequence": "AUAGUAAUGCCGGAACAGC against GPR108", "seed-corrected z-score": -2.74}
{"sequence": "UGCUUAGCUUCUUUAACCC against PLIN2", "seed-corrected z-score": 0.638}
{"sequence": "UCCAGUUGUUCAAUCAUGG against CNTROB", "seed-corrected z-score": -2.47}
{"sequence": "UUCCAAGACAGAAAUGAGG against DNHD1", "seed-corrected z-score": 0.456}
{"sequence": "UGUGCGACUGGAGAAUGCG against KRT81", "seed-corrected z-score": -0.00183}
{"sequence": "UCCCGGUACAUGUUGUGGG against RPL18A", "seed-corrected z-score": -2.34}
{"sequence": "GACGGCAUCAAUCAGGUCC against PYCR1", "seed-corrected z-score": 0.0435}
{"sequence": "UAACCGACUGGGUAGAGCG against EMC4", "seed-corrected z-score": 0.348}
{"sequence": "UCUCCAAGAAGUUCACUGG against SOX6", "seed-corrected z-score": 0.406}
{"sequence": "AACGAAAUAAAAGCUGUCC against CFAP69", "seed-corrected z-score": -0.411}
{"sequence": "UGACCAUCCAGAAGUAGUU against SPHK1", "seed-corrected z-score": -0.911}
{"sequence": "ACAUGAUCAACUGGUAGUC against TTBK1", "seed-corrected z-score": -4.16}
{"sequence": "UAUUCGUCAGCUCAAACUC against IQCH", "seed-corrected z-score": -1.02}
{"sequence": "UAUGGAAAAAUUAAUCUGU against RAC1", "seed-corrected z-score": -0.118}
{"sequence": "UACAGAGAAAGGUAGCGGU against GPR3", "seed-corrected z-score": -2.23}
{"sequence": "UAUGCUGUCGGAUGAGUCC against ATF1", "seed-corrected z-score": 0.345}
{"sequence": "UCCCAUUCCACUGCUACUG against RBMX", "seed-corrected z-score": -2.45}
{"sequence": "UUCGUUCAGUGGGUUGUCC against SYNGR1", "seed-corrected z-score": -0.497}
{"sequence": "UCUGUAUCAAUGAUUAAAC against ICE2", "seed-corrected z-score": 0.6}
{"sequence": "UUCUGCAUAAGUAGUUUUC against INIP", "seed-corrected z-score": -2.13}
{"sequence": "UAUCUGAGGAGUUCUGACC against SLC22A2", "seed-corrected z-score": 0.452}
{"sequence": "UUCUUUACAGCAUGAGGGC against CCL25", "seed-corrected z-score": 0.424}
{"sequence": "UUCUUGAUCAUCAUUCACC against SLC7A6OS", "seed-corrected z-score": 0.569}
{"sequence": "UUCGGUCUGCUAAUGCUGG against CNOT2", "seed-corrected z-score": 1.7}
{"sequence": "UCUACUAUCGGCUUAUAGC against 11-Sep", "seed-corrected z-score": -0.114}
{"sequence": "UUUGUGUCCACCGUUAUAA against EVPLL", "seed-corrected z-score": 0.153}
{"sequence": "UUGUUGAAAUGGAACUCCU against HOXB1", "seed-corrected z-score": 0.384}
{"sequence": "AUUGUAUCCUGCUGAGUCC against FOXJ2", "seed-corrected z-score": -0.984}
{"sequence": "AUCCGGUACACCAUGUGGU against CYTH2", "seed-corrected z-score": -0.326}
{"sequence": "UGUAGUAGAACUUCCUGGG against HS6ST1", "seed-corrected z-score": -1.42}
{"sequence": "UUUUCUAAUAUGCUAACUG against BMP8A", "seed-corrected z-score": -0.422}
{"sequence": "UUCUUUGCCUCGCUUAUUC against OLFML2B", "seed-corrected z-score": 0.806}
{"sequence": "UAUGAUUAAGAAUGAAACC against OR6C1", "seed-corrected z-score": 0.426}
{"sequence": "UCUCUGCUCAAUGUUUUCU against LBH", "seed-corrected z-score": -2.25}
{"sequence": "UAUCUUUCUCAGGAGUUUG against OR2T10", "seed-corrected z-score": -0.23}
{"sequence": "UCUCCGAUGAGAGCUUUGG against GNS", "seed-corrected z-score": -0.354}
{"sequence": "UGUUUUAACUGCUGUAUCC against RP9", "seed-corrected z-score": 0.734}
{"sequence": "UCUGCGACUCCUGUUCUGC against WRBP1", "seed-corrected z-score": 0.0575}
{"sequence": "UUCUCGUUGAUGCGGCUCC against ASB1", "seed-corrected z-score": -2.16}
{"sequence": "AUAGUUGCAAUCAAACGAG against SFT2D2", "seed-corrected z-score": -3.87}
{"sequence": "UGUACAGAGAGGGCAUGUG against BAIAP2L2", "seed-corrected z-score": -1.82}
{"sequence": "AGUUCACUAAGUCAAUAGC against TMEM44", "seed-corrected z-score": -1.14}
{"sequence": "UUGGUAUUGAUCGUUUAUG against DCUN1D1", "seed-corrected z-score": 1.03}
{"sequence": "UAGGCGAAUACAGUUAGGG against PRDM11", "seed-corrected z-score": -0.0836}
{"sequence": "UAAUGCGAUACAACUCGAC against COX4I1", "seed-corrected z-score": 1.65}
{"sequence": "AAUGAGACGACGGAUGAAC against C19orf25", "seed-corrected z-score": -0.471}
{"sequence": "AAAAGGUAAACAGUGCUGG against HCAR1", "seed-corrected z-score": -2.61}
{"sequence": "AAUUUGACCUCAUCCAUUU against FAM47C", "seed-corrected z-score": -0.798}
{"sequence": "UAACUGUUUAGCGAUGUCC against TBC1D1", "seed-corrected z-score": -2.09}
{"sequence": "AAACUUUGGAUGUUUUUGG against PPBP", "seed-corrected z-score": 0.549}
{"sequence": "UUCUUUCGCAUUGCAAUGC against CMC2", "seed-corrected z-score": 0.187}
{"sequence": "AUCGAUUCCAUUUCAAGGC against SERHL", "seed-corrected z-score": 0.0431}
{"sequence": "AAAACGAUCAAAAUCUGUC against RPL14", "seed-corrected z-score": -2.5}
{"sequence": "UGACUAUGAUGUUGAAUCC against OR8A1", "seed-corrected z-score": -1.35}
{"sequence": "UGAGUUUCCAGGCUAUCAC against CCDC122", "seed-corrected z-score": -2.99}
{"sequence": "UCCAUUGCAAUUGUGCCCA against MAGEA4", "seed-corrected z-score": -0.0267}
{"sequence": "UUAGCAGCUUGUUAAUUUC against ISY1", "seed-corrected z-score": -0.616}
{"sequence": "AAAGCAAAUAGUAUGGUUC against ATG5", "seed-corrected z-score": 0.522}
{"sequence": "UGUCUGUUUGUUGAAACUC against APOA5", "seed-corrected z-score": -0.451}
{"sequence": "UUUGUUGUCUGGUUGGAGC against ZDHHC14", "seed-corrected z-score": -0.328}
{"sequence": "UUAGAUACAGGUAUGAACA against OR4C45", "seed-corrected z-score": 0.478}
{"sequence": "UAGUUAAUGGAGUAACUCC against KDM5C", "seed-corrected z-score": -0.0641}
{"sequence": "AAUUCCAAAACCAAUGUGC against MS4A12", "seed-corrected z-score": 0.147}
{"sequence": "UCCGUCGUCAGAAAGAUGC against DGCR2", "seed-corrected z-score": 0.0908}
{"sequence": "UUGGAGCAAAAUACAGUGG against NQO1", "seed-corrected z-score": 0.331}
{"sequence": "AUGGAGGUAAUGACGAUCA against UPK3B", "seed-corrected z-score": -2.86}
{"sequence": "UGCUUAACAAGAUCUGAAC against ZNF271P", "seed-corrected z-score": -2.37}
{"sequence": "AAAUCCUCCAAACAUGUGC against ZNRF2", "seed-corrected z-score": -0.0777}
{"sequence": "UUCUUUUUCAAACAGCUCU against ISY1", "seed-corrected z-score": -1.17}
{"sequence": "AUACCGAAAACCUUCGCCC against ABCA3", "seed-corrected z-score": 0.623}
{"sequence": "UUGAGGAUACAGCACAGCC against SERPINI1", "seed-corrected z-score": -0.491}
{"sequence": "UCAUCGUCUACUUCCAUUG against BPTF", "seed-corrected z-score": -1.63}
{"sequence": "UAGGGUGAGAAUAGACAGG against PEX11B", "seed-corrected z-score": 0.764}
{"sequence": "UACACUCUAAGAGCUCUUC against BCAT1", "seed-corrected z-score": 1.4}
{"sequence": "UUUGGAGACAACAAGGUCG against SYN3", "seed-corrected z-score": -0.442}
{"sequence": "UCGUUUACCAAACAGUUUC against BTK", "seed-corrected z-score": -0.0928}
{"sequence": "UCAUUAGACAUAACAUUGC against ALG13", "seed-corrected z-score": 0.117}
{"sequence": "UGUGGUUCAACAAGAAGCU against CD177", "seed-corrected z-score": -1.65}
{"sequence": "AUUGUAAUCGCGAAUAUCC against MESDC2", "seed-corrected z-score": 0.809}
{"sequence": "UAACAUAAUUAUAACCUCC against ZNF716", "seed-corrected z-score": 0.757}
{"sequence": "UUUCUUAGAAAGCGGUUCC against MORN5", "seed-corrected z-score": -0.0295}
{"sequence": "UCUGUUUUCAGGUCUUCCA against PMM1", "seed-corrected z-score": 0.485}
{"sequence": "UUUAGUUCUUCCCUUAUGG against PDGFC", "seed-corrected z-score": -0.075}
{"sequence": "UCAGAGUUGGUGACUAUGC against MUC21", "seed-corrected z-score": 0.222}
